Among the data in the supplement of paper PMC10503962 are mean motility score values, retold here.

The test system of this assay is Trichuris muris adult worms. The assay is described as follows: mean motility score (Paragon pixel variance) of adult worms (arbitrary units); higher = more motile worms, i.e. less anthelmintic effect; extreme values may be limits of the assay. The conditions noted are these: 100 µM; 24 h. As for the experimental part:
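Primary ex vivo screen of 409 approved drugs against adult Trichuris muris worms: one worm per well in RPMI-1640 with penicillin/streptomycin, 100 µM drug in 1% DMSO, 37 °C, 5% CO2 for 24 h. Motility was recorded with INVAPP (200-frame movies) and scored with the Paragon pixel-variance algorithm. Values are means of triplicate wells run on three occasions; levamisole was the positive control and DMSO the negative control.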
`Clc1cc(Cl)c(OCC#CI)cc1Cl` [haloprogin] registered a mean motility score of 2180.

Regarding `CC(C)O` [isopropyl alcohol], the mean motility score turned out to be 2760.

`CC(C)(Oc1ccc(C2CC2(Cl)Cl)cc1)C(=O)O` (stereo not given) [ciprofibrate] came in with a mean motility score of 2070.

In turn, `CC1(C)[C@@H](O[C@H]2O[C@H](C(=O)O)[C@@H](O)[C@H](O)[C@H]2O[C@@H]2O[C@H](C(=O)O)[C@@H](O)[C@H](O)[C@H]2O)CC[C@]2(C)[C@H]3C(=O)C=C4[C@@H]5C[C@@](C)(C(=O)O)CC[C@]5(C)CC[C@@]4(C)[C@]3(C)CC[C@@H]12` [glycyrrhizin] had a mean motility score of 1890.

The molecule `Nc1ncn([C@@H]2O[C@H](CO)[C@@H](O)[C@H]2O)c(=O)n1` [azacitidine] showed a mean motility score of 4300.

Molecule `COC1=CC(=O)C[C@@H](C)[C@]12Oc1c(Cl)c(OC)cc(OC)c1C2=O` [griseofulvin] showed a mean motility score of 1250.

As for `CC(C)(C)NCC(O)c1ccc(O)c(CO)c1.O=S(=O)(O)O` (stereo not given) [albuterol sulfate], the mean motility score came out at 1690.

`C(=C\c1ccccc1)/CN1CCN(C(c2ccccc2)c2ccccc2)CC1` [cinnarizine] showed a mean motility score of 1640.

`COc1cc2c(Nc3ccc(Br)cc3F)ncnc2cc1OCC1CCN(C)CC1` [vandetanib] came in with a mean motility score of 0.

`CNCCCN1c2ccccc2CCc2ccccc21` [desipramine]: the mean motility score worked out at 1090.

`CC(=O)OCC(=O)[C@@]1(O)CC[C@H]2[C@@H]3CCC4=CC(=O)CC[C@]4(C)[C@H]3[C@@H](O)C[C@@]21C` [hydrocortisone acetate] displayed a mean motility score of 3080.

`CCCCc1oc2ccccc2c1C(=O)c1cc(I)c(OCCN(CC)CC)c(I)c1` [amiodarone]: the mean motility score turned out to be 2080.

`CC[N+](CC)(CCNC(=O)C(=O)NCC[N+](CC)(CC)Cc1ccccc1Cl)Cc1ccccc1Cl` [ambenonium] displayed a mean motility score of 3180.

On to `CCc1cccc2c3c([nH]c12)C(CC)(CC(=O)O)OCC3` (stereo not given) [etodolac], for which the mean motility score is 2190.

For the molecule `CCCCC/C=C\C/C=C\C/C=C\CCCCC(=O)O` [gamolenic acid], the mean motility score is 2970.

The molecule `CN1CCCN=C1COC(=O)C(O)(c1ccccc1)C1CCCCC1.Cl` (stereo not given) [oxyphencyclimine hydrochloride] showed a mean motility score of 3070.

Molecule `O=C(O)COC(=O)Cc1ccccc1Nc1c(Cl)cccc1Cl` [aceclofenac] registered a mean motility score of 972.

As for `CCCCCNC(=N)N/N=C/c1c[nH]c2ccc(OC)cc12.O=C(O)/C=C\C(=O)O` [tegaserod maleate], the mean motility score is 0.

Molecule `COCCCC/C(=N\OCCN)c1ccc(C(F)(F)F)cc1` [fluvoxamine] registered a mean motility score of 2670.

The molecule `N[C@@H](CO)C(=O)O` [serine] displayed a mean motility score of 2250.

As for `CCC(C)n1ncn(-c2ccc(N3CCN(c4ccc(OC[C@H]5CO[C@](Cn6cncn6)(c6ccc(Cl)cc6Cl)O5)cc4)CC3)cc2)c1=O` (stereo not given in full) [itraconazole], the mean motility score is 1700.

`O=c1[nH]c(=O)n([C@H]2C[C@H](O)[C@@H](CO)O2)cc1F` [floxuridine] returned a mean motility score of 2280.

`CCn1cc(C(=O)O)c(=O)c2cc(F)c(N3CCNC(C)C3)c(F)c21` (stereo not given) [lomefloxacin] showed a mean motility score of 3840.

Take `C=C[C@H]1CN2CC[C@H]1C[C@@H]2[C@@H](O)c1ccnc2ccc(OC)cc12` [quinidine]: the mean motility score amounted to 1610.

For `O=C(O)CNC(=O)c1ccccc1I` [iodohippurate], the mean motility score was determined as 3580.

`Cc1ccc(O)c(-n2nc3ccccc3n2)c1` [drometrizole] had a mean motility score of 2400.

In turn, `CS(=O)(=O)OCCCCOS(C)(=O)=O` [busulfan] came in with a mean motility score of 3180.

Turning to `Cc1ccc(NC(=O)c2ccc(CN3CCN(C)CC3)cc2)cc1Nc1nccc(-c2cccnc2)n1` [imatinib], the mean motility score was 3600.

`C[C@@H]1CN(c2c(F)c(N)c3c(=O)c(C(=O)O)cn(C4CC4)c3c2F)C[C@H](C)N1` [sparfloxacin] displayed a mean motility score of 3980.

`Cc1ccc(N(C=C2NCCN2)c2cccc(O)c2)cc1` [phentolamine] showed a mean motility score of 2960.

`C[C@@](Cc1ccc(O)c(O)c1)(NN)C(=O)O` [S-carbidopa] returned a mean motility score of 3900.

On to `OCC(S)CS` (stereo not given) [dimercaprol], for which the mean motility score was found to be 1550.

With `CCOC(=O)[C@H](CCc1ccccc1)N[C@@H](C)C(=O)N1Cc2ccccc2C[C@H]1C(=O)O.Cl` [quinapril hydrochloride], the mean motility score amounted to 4700.

`C[C@@H]1C[C@H]2[C@@H]3CCC4=CC(=O)C=C[C@]4(C)[C@@]3(F)[C@@H](O)C[C@]2(C)[C@@]1(O)C(=O)CO` [dexamethasone] showed a mean motility score of 1780.

`CCCc1nc(C(C)(C)O)c(C(=O)OCc2oc(=O)oc2C)n1Cc1ccc(-c2ccccc2-c2nnn[nH]2)cc1` [olmesartan medoxomil] returned a mean motility score of 3650.

Molecule `C#Cc1cccc(Nc2ncnc3cc(OCCOC)c(OCCOC)cc23)c1` [erlotinib] had a mean motility score of 1720.

In turn, `CCCCCCCCCC(=O)OC1(c2ccc(Cl)cc2)CCN(CCCC(=O)c2ccc(F)cc2)CC1` [haloperidol decanoate] registered a mean motility score of 4450.

`C[C@]12CC[C@@H]3c4ccc(O)cc4CC[C@H]3[C@@H]1CCC2=O` [estrone] gave a mean motility score of 2280.

Molecule `CC[N+](CC)(CC)CCOc1cccc(OCC[N+](CC)(CC)CC)c1OCC[N+](CC)(CC)CC.[I-].[I-].[I-]` [gallamine triethiodide] yielded a mean motility score of 4310.

Regarding `CCN1CCCC1CNC(=O)c1cc(S(N)(=O)=O)ccc1OC` (stereo not given) [sulpiride], the mean motility score stood at 2290.
